Results reported in the supplement of paper PMC6555819.

Tests used:
Test in all cases: PBM binding z-score (relative to random genomic background probes); higher = stronger binding; sequences stand for … in GC…GCGATTGACAGCGTAGAATGAAGG
[1] = system: FXR:RXRa (NR concentration 270 nM, RXRa partner concentration 90 nM)
Method in brief: (§1)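 Ligand-free nuclear receptor dimers were applied to custom Agilent 4×180K protein-binding microarrays whose double-stranded probes carried direct-repeat seeds, single-nucleotide variants, half-site ablations and random human genomic background sequences in 34-nt variable regions. Incubation lasted 1 h. Binding z-scores were computed against the random background probes from regression-normalized fluorescence.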

[2] = system: LXRa homodimer (NR concentration 270 nM)
Method in brief: as §1

[3] = system: LXRb homodimer (NR concentration 270 nM)
Method in brief: as §1

[4] = system: PPARg:RXRa (NR concentration 180 nM, RXRa partner concentration 90 nM)
Method in brief: as §1

[5] = system: PPARg:RXRa 270nM:90nM, anti-RXR (NR concentration 270 nM, RXRa partner concentration 90 nM)
Method in brief: as §1

[6] = system: PPARg:RXRa 30nM:10nM, anti-RXR (NR concentration 30 nM, RXRa partner concentration 10 nM)
Method in brief: as §1

[7] = system: PPARg:RXRa 90nM:30nM, anti-RXR (NR concentration 90 nM, RXRa partner concentration 30 nM)
Method in brief: as §1

[8] = system: PPARg:RXRa DBDmut IVT, anti-RXR (DBD mutation: RXRa K156A/R161A, NR concentration 270 nM, RXRa partner concentration 90 nM)
Method in brief: as §1

[9] = system: PPARg:RXRa IVT, anti-PPARg (NR concentration 270 nM, RXRa partner concentration 90 nM)
Method in brief: as §1

[10] = system: PPARg DBDmut:RXRa IVT, anti-PPARg (DBD mutation: PPARg1 K132A/R137A, NR concentration 270 nM, RXRa partner concentration 90 nM)
Method in brief: as §1

[11] = system: PPARg DBDmut IVT, anti-PPARg (DBD mutation: PPARg1 K132A/R137A, NR concentration 270 nM)
Method in brief: as §1

[12] = system: PPARg homodimer (NR concentration 180 nM)
Method in brief: as §1

[13] = system: PXR homodimer (NR concentration 270 nM)
Method in brief: as §1

[14] = system: RARa:RXR (NR concentration 270 nM, RXRa partner concentration 90 nM)
Method in brief: as §1

[15] = system: RARa homodimer (NR concentration 270 nM)
Method in brief: as §1

[16] = system: RARb homodimer (NR concentration 270 nM)
Method in brief: as §1

[17] = system: RARb:RXRa (NR concentration 270 nM, RXRa partner concentration 90 nM)
Method in brief: as §1

[18] = system: LXRa:RXRa (NR concentration 270 nM, RXRa partner concentration 90 nM)
Method in brief: as §1

[19] = system: PPARa:RXRa (NR concentration 270 nM, RXRa partner concentration 90 nM)
Method in brief: as §1

[20] = system: PXR:RXRa (NR concentration 270 nM, RXRa partner concentration 90 nM)
Method in brief: as §1

Sequence | PBM binding z-score [1] | PBM binding z-score [2] | PBM binding z-score [3] | PBM binding z-score [4] | PBM binding z-score [5] | PBM binding z-score [6] | PBM binding z-score [7] | PBM binding z-score [8] | PBM binding z-score [9] | PBM binding z-score [10] | PBM binding z-score [11] | PBM binding z-score [12] | PBM binding z-score [13] | PBM binding z-score [14] | PBM binding z-score [15] | PBM binding z-score [16] | PBM binding z-score [17] | PBM binding z-score [18] | PBM binding z-score [19] | PBM binding z-score [20]
AGTCAAAGTTCATCTAGGTCACGTAAGATATGCT | 7.54 | 7.38 | 2.1 | 7.93 | 7.25 | 4.56 | 6.61 | 3.49 | 6.09 | 1.86 | 2.18 | 4.77 | 13.9 | 6.05 | 2.4 | 5.12 |  |  |  | 
CGTCAAAGTTCAACTAAGGTTACGTAAAGCACGC | 7.19 | 6.3 | 2.31 | 5.53 | 5.55 | 2.42 | 4.33 | 0.789 | 2.44 | 1.54 | 1.43 | 3.83 | 8.22 | 5.27 | 1.91 | 5.67 | 5.44 |  |  | 
TGTCAAAGTTCAAAGGTTACGTAAGTATCCACAC | 7.49 | 5.25 | 2.03 |  | 8.17 | 5.91 | 8.13 | 0.119 | 5.16 | 1.58 | 1.43 | 3.27 | 4.04 |  | 1.12 | 4.75 |  |  |  | 
TTGCCAAGGTGAAAGGTCGTTGATGCACGCCTTG |  | -0.0355 | -0.723 | 8.02 | 7.51 | 6.32 | 8.1 | 1.69 | 4.55 | -0.0211 | -0.745 | 1.54 | -0.137 | 5.68 | -0.379 | 2.56 | 3.06 | 3.11 | 5.16 | 4
CCGAGGAGGTTACGAGGGGGCATTCAGTGCGAAT | 4.41 | 1.63 |  | 2.38 | 3.52 | 0.838 | 2.45 | 1.54 | 3.07 |  |  | 1.6 | 6.9 | 3.97 | -0.256 | 2.52 | 2.89 |  |  | 6.25
TCTAGTTGGTCACGGAGGGCACACACGACGGGTA |  | -0.107 | 0.00573 | 1.25 | 2.05 | 2.8 | 2.39 | 2.05 | 2.85 | 0.649 | 0.752 | 1.2 | 0.255 | 1.01 | 0.42 | 2.28 | 2.35 | 0.609 | 1.38 | 1.11
TGTCAACGTTCAAAGGTAACGTAAGTATCCACAC |  | -0.182 | 0.0417 | 2.58 | 2.69 | 1.18 | 2.07 | -0.155 | 1.78 | 0.941 | 0.758 | 0.252 | -0.0241 | 1.36 | 0.107 | 1 | 1.46 | 0.794 | 1.49 | 0.578
CAAACTAGGTCACCGAAAGGTCAAAGTCCGCATG | 7.31 | 7.45 | 2.39 |  | 8.22 | 6.51 | 8.62 | 8.72 | 9.24 | 8.36 | 7.3 | 9.63 | 3.23 |  | 4.75 | 5.37 |  |  |  | 
CGAACTAGGTCAAGGACAGTAAATCTCCGCACGC |  | 0.115 | -0.249 | 7.56 | 6.25 | 3.88 | 6.02 | 7.9 | 7.98 | 5.28 | 4.25 | 3.13 | 0.317 | 2.19 | 0.685 | 2.91 | 3.67 | 2.4 | 4.71 | 1.1
TAGCCTAGGTCATGCGGGACAGTATAGTGTCGGC |  | 0.386 | -0.0861 | 2.48 | 2.57 | 0.321 | 1.17 | 1.71 | 3.2 | 0.574 | 0.484 | 1.45 | -0.102 | 2.58 | -0.0247 | 2.99 | 3.72 | 2.99 | 3.53 | 1.82
CCTTACGGGTCACGTGGTTATAGCACGACGAGCG | 6.41 | -0.108 | -0.474 | 6.07 | 5.77 | 2.2 | 4.59 | 3.06 | 4.93 | 0.819 | -0.242 | 1.26 | -0.028 | 4.4 | 0.132 | 3.47 | 4.49 |  |  | 
CGAACTACGTCATCCAGGACAGTGAATACATTGA |  | 0.121 | -0.033 | 0.703 | -0.106 | 0.193 | -0.145 | 0.257 | 0.155 | 0.664 | 1.1 | 0.384 | 0.144 | 0.358 | 0.377 | -0.0588 | -0.0115 | -0.0453 | -0.0578 | -0.0551
CGAACTAGGTCATTGACAGGACAATGAATAGTAA | 4.51 | 0.605 | -0.0587 | 7.97 | 6.6 | 3.9 | 5.84 | 8.11 | 8.41 | 3.96 | 1.94 | 1.77 | 0.487 | 2.45 | 0.188 | 2.88 | 3.77 |  |  | 2.07
TAGCCTAGGTCGTTCAGGGGCCAGTATAGAAAGC | 0.616 | -0.424 | 0.206 | -0.0601 | 0.17 | -0.575 | -0.218 | -0.258 | 0.847 | -0.279 | -0.473 | 0.19 | -0.665 | 1.18 | -0.836 | 1.63 | 1.63 |  |  | 0.589
